Measurements reported in PubChem BioAssay AID1220 (Sanford-Burnham Center for Chemical Genomics, 2008).
Among all 190,000 compounds or so, about 1,300 (0.68%) were called active. Rule as the data show it: active = inhibition above about 50%; inactive = the rest. Only a selection was taken, and actives are over-represented in it overall.

What follows are compounds tested against Mannose-6-phosphate isomerase (Homo sapiens) (UniProt P34949) (assay: human PMI inhibitors, high substrate, primary screen, biochemical, fluorescence intensity, high mannose 6-phosphate (AID 1220)). Details: recombinant PMI enzyme, coupled fluorescence intensity; at 20 µM; active compounds read high.
Mannose-6-phosphate isomerase (Homo sapiens), sequence (P34949 whole entry, looked up): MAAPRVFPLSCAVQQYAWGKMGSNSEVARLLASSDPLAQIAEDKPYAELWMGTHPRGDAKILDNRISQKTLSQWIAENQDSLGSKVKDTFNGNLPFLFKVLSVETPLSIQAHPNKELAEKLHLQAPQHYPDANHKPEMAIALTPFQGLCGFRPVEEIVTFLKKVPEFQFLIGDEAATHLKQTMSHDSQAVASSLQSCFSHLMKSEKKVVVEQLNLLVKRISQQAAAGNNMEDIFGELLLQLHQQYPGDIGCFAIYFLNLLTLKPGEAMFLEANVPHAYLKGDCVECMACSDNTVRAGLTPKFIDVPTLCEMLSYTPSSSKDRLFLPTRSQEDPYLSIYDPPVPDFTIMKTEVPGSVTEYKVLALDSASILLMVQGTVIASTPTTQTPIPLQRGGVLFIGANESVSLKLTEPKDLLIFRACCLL

Row | Structure (SMILES) | inhibition
1 | N#CC1=C2SCN(c3ccccc3)CN2C(=O)CC1c1cccs1 (stereo not drawn) | -2% (inactive)
2 | O=C1NC(c2ccc(-c3ccccc3[N+](=O)[O-])o2)C(C(=O)c2ccc(Cl)cc2)C(O)(C(F)(F)F)N1 (stereo not drawn) | 50.3% (active)
3 | COc1ccc2cc3[n+](cc2c1OC)CCc1cc2c(cc1-3)OCO2 | 33.7% (inactive)
4 | CCOC(=O)Nc1ccc2c(c1)N(C(=O)OC)c1ccccc1CC2 | -3.2% (inactive)
5 | CCCCN1C(=O)/C(=C/C=C2\Oc3ccccc3N2CC)SC1=S | 19.9% (inactive)
6 | COc1ccccc1-c1nnc(NC(=O)C(C)Sc2nncn2C)s1 (stereo not drawn) | -2.2% (inactive)
7 | CN(C)c1ccc(C(=O)/C=C/c2ccco2)cc1 | 38.7% (inactive)
8 | CC(=O)c1ccc(N2CCN(c3ccc(C(N)=O)cc3[N+](=O)[O-])CC2)cc1 | -10.4% (inactive)
9 | Cc1cc([N+](=O)[O-])ccc1NC(=O)C[n+]1ccc(N(C)C)cc1 | -1.5% (inactive)
10 | O=C(COC(=O)/C=C/c1ccccc1[N+](=O)[O-])NCC(F)(F)F | -8.8% (inactive)
11 | Oc1ccc(N=Cc2ccc(OCc3ccccc3)cc2)cc1 | 58.5% (active)
12 | CCN=c1scc(-c2cccs2)n1/N=C/c1cc(OC)ccc1O | -21.1% (inactive)
13 | COc1ccc(/C(=C\Nc2ccc(C)c(C)c2)C(C)=O)cc1OC | 56.5% (active)
14 | CCCCn1nnnc1SCC(=O)c1ccc(C)c(C)c1 | 7.7% (inactive)
15 | COc1cc(/C=C2\SC(c3ccc(C)cc3)=NC2=O)ccc1O | 9.3% (inactive)
16 | COc1ccc(/C(N)=N/OC(=O)COc2ccccc2Cl)cc1 | 6.3% (inactive)
17 | CC1CCN(S(=O)(=O)c2ccc3c(c2)oc(=O)n3CC(=O)N2CCc3ccccc3C2)CC1 | -7.5% (inactive)
18 | CC(C)c1cccc(C(C)C)c1NC(=O)COC(=O)c1ccc(OCC(=O)Nc2cccc(C(F)(F)F)c2)cc1 | 10.7% (inactive)
19 | CC1CCCN(Cc2nc3c(c(=O)n(C)c(=O)n3C)n2CCc2ccccc2)C1 (stereo not drawn) | 5.2% (inactive)
20 | Cc1ccc2cc(C#N)c(N3CCCC3)nc2c1C | -56.8% (inactive)
21 | O=C(NC(=S)N1CCN(Cc2ccccc2)CC1)c1cccnc1 | 58.4% (active)
22 | Cc1ccc(N=Cc2ccc(N(C)C)cc2)cc1C | 10% (inactive)
23 | COc1ccc(NC(=S)Nc2ccc3nc(C)c(C)nc3c2)cc1 | 54.2% (active)
24 | Cc1nn(-c2ccccc2)c2[nH]c(=O)c(CNc3ccc(N4CCOCC4)cc3)cc12 | 55.6% (active)
25 | CC(On1c(-c2ccccc2)nc2ccc(Cl)cc21)C(=O)O (stereo not drawn) | -10.3% (inactive)
26 | CC(=O)NC(CCS(C)(=O)=O)C(=O)Nc1ccccc1C (stereo not drawn) | 3.2% (inactive)

Row | Structure (SMILES) | inhibition
27 | CCOC(=O)C1=C(O)C(=O)N(c2ccc(S(N)(=O)=O)cc2)C1c1ccc(OC)cc1 (stereo not drawn) | 4.3% (inactive)
28 | CCCC(=O)NC(c1ccco1)c1c(O)ccc2ccccc12 (stereo not drawn) | 33.6% (inactive)
29 | O=C(NCc1ccco1)c1ccc(CN2CCOCC2)cc1 | -9.5% (inactive)
30 | CN(C)C(=S)Nc1ccc2c(c1)OCO2 | 11.8% (inactive)
31 | CCCCCC(=O)NC(CC(=O)OC)c1ccc2c(c1)OCO2 (stereo not drawn) | 2.2% (inactive)
32 | CCOC(=O)c1nn(-c2ccc(C)cc2)c(=O)c2c(N)scc12 | 61.7% (active)
33 | COc1ccc(C2CC(c3c(Cl)cccc3Cl)n3nc(N)nc3N2)cc1 (stereo not drawn) | 56.3% (active)
34 | CC1(C)CC(c2nc(-c3ccccc3)cs2)CCS1 (stereo not drawn) | 0.5% (inactive)
35 | FC(F)(F)c1ccc(N2CCOCC2)c(NC2=NCCCCC2)c1 | 2.9% (inactive)
36 | Cc1nn(CCc2nn[nH]n2)c2nc(-c3ccc(Br)cc3)cc(C(F)(F)F)c12 | 4.9% (inactive)
37 | COc1ccc(C(=O)N/C(=C/c2cccs2)c2nc3ccccc3[nH]2)cc1OC | 3.9% (inactive)
38 | Cn1c(CNc2ccccc2O)nc2ccccc21 | 61.3% (active)
39 | CCNc1ccc(C(=O)OCC)cc1NC(=O)c1cccc(S(=O)(=O)N2CCOCC2)c1 | 8.8% (inactive)
40 | O=C(OCC(=O)N1CCCCC1)c1ccccc1SCC(=O)N1CCCCC1 | -4% (inactive)
41 | O=C(NC1C=CS(=O)(=O)C1)c1ccccc1 (stereo not drawn) | 5.8% (inactive)
42 | CCOC(=O)c1cc(-c2ccc(C)cc2)n(CCC(=O)NCCN(C)C)c1C | 5.6% (inactive)
43 | CS(=O)(=O)N1CCN(c2ccc([N+](=O)[O-])c(SCc3ccco3)c2)CC1 | 43.6% (inactive)
44 | CCCNC(=O)NCCc1c(C)[nH]c2ccccc12 | 0.4% (inactive)
45 | COc1cc(C)nc(N2CCC(C(=O)NC3CCCCC3)CC2)n1 | 3.7% (inactive)
46 | CC(C)(CO)Nc1ccc([N+](=O)[O-])cc1[N+](=O)[O-] | 0.9% (inactive)
47 | Nc1cc(Cl)ccc1N1CCOCC1 | -3.8% (inactive)
48 | COc1ccc(NCc2cc3cc(OC)ccc3[nH]c2=O)cc1 | 30.7% (inactive)
49 | N#C/C(=C\c1cn(Cc2ccccc2)c2ccccc12)C(=O)NCc1ccco1 | 15.2% (inactive)
50 | CCC(CC)c1nnc(NC(=O)c2c(C)nn(Cc3ccccc3Cl)c2C)s1 | 3% (inactive)
51 | COc1ccccc1N1CCN(Cc2ccc(OC)c(OC)c2OC)CC1 | -2.8% (inactive)
52 | CCS(=O)(=O)N1Cc2ccccc2CC1C(=O)Nc1ncc(C)s1 (stereo not drawn) | -7.1% (inactive)

Row | Structure (SMILES) | inhibition
53 | NC(CO)C(=O)NNCc1ccc(O)c(O)c1O (stereo not drawn) | 60.4% (active)
54 | Cc1cccc(/C=N\Nc2nnc(-c3ccccc3)c(=O)[nH]2)c1 | 7.5% (inactive)
55 | CCOC(=O)c1cnc(SC2CCc3ccccc3C2=O)nc1N (stereo not drawn) | 53% (active)
56 | Cc1cccc(C)c1NC(=O)CSc1nnc(-c2cccnc2)o1 | 5.5% (inactive)
57 | N#Cc1ccc(OCC(=O)NCC2(N3CCCCC3)CCCCC2)cc1 | -10.6% (inactive)
58 | Cc1ccc(N2C(=O)c3cccc(Oc4ccc(Cl)cc4)c3C2=O)c(C)c1 | 50.4% (active)
59 | COc1ccc(-c2nc(NC(=O)Cn3c(=O)oc4ccccc43)sc2C)cc1 | 16.1% (inactive)
60 | COCCNS(=O)(=O)c1cc(OC)ccc1OC | 8.6% (inactive)
61 | Cc1cc(C)cc(NC(=S)/C(=C(\[O-])c2ccc(Cl)s2)[n+]2cccc(C)c2)c1 | 51.9% (active)
62 | CSc1nc2ccccc2n1CC(=O)N1CCCCC1 | 8.7% (inactive)
63 | O=C(O)c1ccc2c(c1)CCC2 | 0.1% (inactive)
64 | CCNc1nc(Oc2ccc(C(=O)OCC)cc2)nc(N2CCOCC2)n1 | 10% (inactive)
65 | O=C1c2ccccc2C(Nc2ccc3c(c2)OCCO3)N1Cc1ccco1 (stereo not drawn) | 0.2% (inactive)
66 | O=C(NC1CCCCC1)C(c1ccco1)N(Cc1ccco1)C(=O)c1ccco1 (stereo not drawn) | -4.5% (inactive)
67 | CN(C)CCCN(Cc1cc2cc3c(cc2[nH]c1=O)OCO3)C(=S)NCc1ccco1 | 30.6% (inactive)
68 | O=C(c1ccccc1)c1cccc(NC(=O)c2ccc(Br)o2)c1 | 6.2% (inactive)
69 | CC(CCn1cccn1)NC(=O)c1cc(COc2ccc(F)cc2F)on1 (stereo not drawn) | 7.7% (inactive)
70 | CC(NC(=O)Cc1ccccc1)c1nc2ccccc2[nH]1 (stereo not drawn) | -7.3% (inactive)
71 | Cc1ccccc1Cn1nnc(-c2ccc3c(c2)OCO3)n1 | 12.9% (inactive)
72 | COC(=O)CN1C(=O)C2(C(C#N)=C(N)Oc3n[nH]c(-c4cccs4)c32)c2ccccc21 (stereo not drawn) | 7.3% (inactive)
73 | O=C(c1ccc(S(=O)(=O)N2CCCCC2)cc1)N1CCc2ccccc2C1 | 11.9% (inactive)
74 | COc1cc(-c2nnc(COC(=O)c3cc(C)nc4ccc(C)cc34)o2)cc(OC)c1OC | 13% (inactive)
75 | Cc1nc([N+](=O)[O-])nn1C12CC3CC(CC(Cl)(C3)C1)C2 | -2.6% (inactive)
76 | Cc1cc(C)nc(-n2nc(C)cc2NC(=O)CN2CCCC(C)C2)n1 (stereo not drawn) | 4.4% (inactive)
77 | Cc1nn(Cc2ccccc2Cl)c(C)c1NC(=O)CCCn1nc([N+](=O)[O-])c(Cl)c1C | 0.3% (inactive)
78 | CCOC(=O)/C(C#N)=C1/SC(CC)C(=O)N1c1ccc(C)cc1 (stereo not drawn) | -25% (inactive)

Row | Structure (SMILES) | inhibition
79 | Cc1ccc2c(c1)c1c(n2CC(O)CNC(C)(C)C)CCCC1 (stereo not drawn) | 27.9% (inactive)
80 | COC(=O)c1nc2cc3c(cc2c(C)c1C(=O)OC)OCO3 | -5.6% (inactive)
81 | CCOc1cc(N2CCOCC2)c(OCC)cc1NC(=O)COC(=O)c1ccccc1C | 11.5% (inactive)
82 | N#CC1=C(N)N(c2ccccc2)C2=C(C(=O)CCC2)C1c1ccccc1 (stereo not drawn) | 51.2% (active)
83 | O=C1c2ccccc2-c2onc3ccc(NCCCn4ccnc4)c1c23 | 14.4% (inactive)
84 | CCOC(=O)c1c(C)c(C(=O)NCc2ccccn2)c(C)n1CC | 12.2% (inactive)
85 | CCOC(=O)Cn1cc(/C=C/[N+](=O)[O-])c2ccccc21 | 8.7% (inactive)
86 | NC(=O)c1ccc(N2CCN(c3ccc(O)cc3)CC2)c([N+](=O)[O-])c1 | 55.2% (active)
87 | Oc1ccc2oc3c(c2c1/C=N/n1cnnc1)CCCC3 | 9.3% (inactive)
88 | O=C(CN1CCN(c2ccccc2O)CC1)NC(c1ccccc1)c1ccccc1 | 15.4% (inactive)
89 | COc1ccc(N=Cc2c(O)ccc3ccccc23)cc1 | 68.5% (active)
90 | COc1cc(C2CC(=O)NC3=C2C(=O)CC(C)(C)C3)ccc1O (stereo not drawn) | 4.3% (inactive)
91 | CC1CCN(S(=O)(=O)c2cccc(C(=O)NCc3ccco3)c2)CC1 | -3.8% (inactive)
92 | Cc1ccc(O)c(-c2cc(C(F)(F)F)[nH]n2)c1 | 3.7% (inactive)
93 | COc1ccc(-c2ccc(/C=N/N3C(=O)C4C5C=CC(C6CC56)C4C3=O)o2)c([N+](=O)[O-])c1 (stereo not drawn) | 42.2% (inactive)
94 | C#CCNC(=O)C1=C[C@@H](c2cn(C(C)=O)c3ccccc23)C[C@@H](OCCCCO)O1 | 22.9% (inactive)
95 | Cc1nn(CCO)c(C)c1Oc1ccccc1O | 4% (inactive)
96 | Cc1ccccc1C(=O)NC1CCN(Cc2nnnn2Cc2ccc(F)cc2)CC1 | 4.6% (inactive)
97 | Cc1ccc2cn[nH]c2c1[N+](=O)[O-] | 6.8% (inactive)
98 | Cc1ccc(C(=O)NCCCNc2ccccc2[N+](=O)[O-])cc1 | 1.8% (inactive)
99 | CC(C)c1ccc(NC(=O)C(c2ccc3c(c2)OCO3)N2CCCCC2)cc1 (stereo not drawn) | 10.5% (inactive)
100 | O=C1NC(CCc2ccccc2)C(=O)N1Cc1ccc(Br)cc1 (stereo not drawn) | 10.5% (inactive)
101 | CCCn1nc(C(=O)NCc2ccccn2)c2ccccc2c1=O | -1.4% (inactive)
102 | COc1ccc(S(=O)(=O)Nc2cc3c(C(C)=O)c(C)oc3c3ccccc23)cc1 | -0.8% (inactive)
103 | O=[N+]([O-])c1cc(C=Nc2ccc3ccccc3c2)ccc1Br | 51.5% (active)
